# Compound activity deposited in PubChem by The Scripps Research Institute Molecular Screening Center.
# Hits are enriched below; roughly 4.8% of the tested compounds scored in any of these assays.
# hcDAF-12 act = H. contortus DAF-12 activation, primary screen; HEK293 hcDAF-12 lit1-tk-luc reporter, luminescence; 0% DMSO, 100% Δ7-dafachronic acid; activation, % at 6.8 µM; hit rate 1.4% among 370,000;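 active means activation above the mean of all tested compounds plus 3 SD, cut at about 5.5% in these data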
# SMARCA2 activ = increases SMARCA2 function in MMTV reporter cells | MG213 cells, MMTV-luciferase reporter, dexamethasone, overnight | activation, % at 9.1 µM | hit rate 1% among 370,000; in the data active means activation above about 7.8%
# ssDAF12 agonist = activates DAF-12 receptor from parasite S. stercoralis. HEK293 ssDAF-12/GRIP1 lit1-tk-luc reporter, luminescence; % of 3 µM dafachronic acid response. activation, % at 6.8 µM. hit rate 1% among 370,000. AID 652126;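 active means activation above the mean over all tested compounds plus 3 SD, cut at about 0.9% in these data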
# DAX1 inh-1 = inhibits human nuclear receptor DAX1; P51843; HEK293 Gal4-DAX1 luciferase reporter, luminescence; inhibition, % at 6.75 µM; hit rate 0.99% among 340,000;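 active means inhibition above the mean over all tested compounds plus 3 SD, cut at about 4.2% in these data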;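 further: inhibition shows as a rise in luminescence from relieved DAX1 repression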
# Target sequence (P51843 207-470 limits assumed): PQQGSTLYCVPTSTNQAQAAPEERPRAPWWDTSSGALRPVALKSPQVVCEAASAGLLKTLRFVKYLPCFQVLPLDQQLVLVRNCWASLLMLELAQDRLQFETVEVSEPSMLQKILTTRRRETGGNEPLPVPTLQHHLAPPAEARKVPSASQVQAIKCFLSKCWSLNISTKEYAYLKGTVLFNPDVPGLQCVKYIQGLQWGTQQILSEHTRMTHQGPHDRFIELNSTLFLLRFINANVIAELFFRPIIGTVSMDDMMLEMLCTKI
# hgDAF12 agonist = activates the H. glycines DAF-12 receptor ligand-binding domain; HEK293 GAL4-hgDAF12 UAS-luciferase reporter, agonist luminescence; normalized to butyrate control; activation, % at 6.8 µM; hit rate 1.8% among 370,000;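 active means activation above a cutoff set at the mean of all screened compounds plus 3 SD, cut at about 10% in these data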
# DAX1 inh-2 = blocks DAX1 repression of SF-1 activated StAR promoter | HEK293T StAR-luciferase reporter, SF-1/DAX-1 repression relief | inhibition, % at 6.8 µM | hit rate 1.1% among 370,000 | AID 652010;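 active means inhibition above the mean over all tested compounds plus 3 SD, cut at about 3.6% in these data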;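 further: higher inhibition means more luminescence from relief of DAX-1 repression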
# Hits are given with their value; i = inactive; nt = no result given.
SMILES,hcDAF-12 act,SMARCA2 activ,ssDAF12 agonist,DAX1 inh-1,hgDAF12 agonist,DAX1 inh-2
COc1ccc2c(n1)Sc1nc3ccccc3nc1N2,i,i,i,5.5,i,i
O=C(Cc1ccc(F)cc1)N/N=C/c1ccc(-c2ccc(Cl)c(C(=O)O)c2)o1,i,i,i,i,i,i
C/C(Sc1nnc(Cc2ccccc2)o1)=C(\O)c1ccccc1,i,i,i,i,i,i
O=C(CCSCCc1ccccn1)Nc1cc(F)ccc1F,i,i,i,i,i,i
COc1ccc(CCNC(=O)CSc2ncc(C(=O)Nc3ccccc3)c(=O)n2C)cc1,i,i,i,i,i,i
C[n+]1cn(/N=C/c2ccccc2)c2ccccc21,5.8,i,i,i,i,i
O=C(CN1CCc2ccccc21)NC(=O)NCc1ccco1,i,i,1.0,i,i,i
CCOc1ccc(/C=C/C2=NNC(=O)CC2)cc1,i,i,i,i,11,i
COc1ccc(S(=O)(=O)N2CCCCCC2)cc1C(=O)NCc1cccs1,i,i,i,i,i,i
COc1ccccc1Oc1nc2ccccn2c(=O)c1/C=C(\C#N)C(=O)Nc1c(C)n(C)n(-c2ccccc2)c1=O,i,i,i,4.8,i,i
CC(CC(=O)c1ccc(F)cc1)N1CCN(c2ccccc2)CC1 (stereo not drawn),i,i,i,i,i,i
O=C(CNC(=O)c1ccc(N2C(=O)c3ccccc3C2=O)cc1)OCC(=O)c1ccc(Cl)cc1,i,i,1.7,i,i,i
NC(=O)CC(NC(=O)c1cccc(Br)c1)c1ccc(NC2CCC2)c([N+](=O)[O-])c1 (stereo not drawn),i,i,i,i,i,i
Cc1ccc(C(=O)NC(=S)Nc2ccccc2N2CCCC2)cc1[N+](=O)[O-],i,i,1.4,i,i,i
CCNC(=O)NC1(C(=O)N2CCC(Cc3ccccc3)CC2)CCCCC1,i,i,i,i,i,i
O=C(Nc1ccc(NC(=O)C2CCCCC2)nc1)c1cccs1,i,i,i,i,i,i
C[C@H]1CN([C@@H](C)CO)C(=O)CCCn2nncc2CO[C@@H]1CN(C)S(=O)(=O)c1ccccc1,i,i,i,i,i,i
COc1ccccc1N1CCN(C(=O)c2cc3c(s2)-c2ccccc2OC3)CC1,i,i,i,i,i,i
O=C(Nc1ccc(OC(F)F)c(Cl)c1)c1cccc(OC(F)F)c1,nt,nt,nt,i,nt,nt
Cc1cccc(C)c1NC(=O)C1C(c2ccc3c(c2)OCO3)=Nc2ccccc2N1C(=O)c1ccccc1 (stereo not drawn),i,i,i,nt,i,i
COc1ccccc1NS(=O)(=O)c1cccc2cccnc12,i,i,i,5.4,i,i
COc1cccc(NC(=S)Nc2cc(C)cc(C)n2)c1,i,i,1.7,5.3,i,i
COc1ccc(-n2c(C)nnc2SCC(=O)N2CCOCC2)cc1,i,i,i,i,i,i
COc1ccc(NC(=O)COC(=O)c2ccc(Cl)c(S(N)(=O)=O)c2)c([N+](=O)[O-])c1,i,i,i,5.0,i,i
O=C(Nc1ccc(O)cc1)C1CCCN1S(=O)(=O)c1ccc(F)cc1 (stereo not drawn),i,i,i,4.6,i,i
SMILES,hcDAF-12 act,SMARCA2 activ,ssDAF12 agonist,DAX1 inh-1,hgDAF12 agonist,DAX1 inh-2
CCOC(=O)c1[nH]c(C)c(C(=O)Nc2ccc3c(c2)OCCO3)c1C,i,i,i,i,i,i
O=C(Oc1cccc2ccccc12)c1ccco1,6.0,i,i,i,i,i
CN(C)/C=C(/C(=O)c1ccccc1Cl)S(=O)(=O)c1ccccc1,i,i,i,i,i,i
COc1ccc2c(c1)CC/C2=N\NC(=O)c1ccccc1,i,i,i,i,i,i
COC(=O)C(C)Oc1ccc(Cl)c(CN2OCC(C)(C)C2=O)c1 (stereo not drawn),i,i,i,i,i,i
N#C/C(=N\Nc1ccccc1)C(=N)N1CCCCC1,i,i,i,i,12,i
